Assay results taken from the supplement of paper PMC6555819.

Tests used:
Assay in all cases: PBM binding z-score (relative to random genomic background probes); higher = stronger binding; sequences stand for … in GC…GCGATTGACAGCGTAGAATGAAGG
[1] = system: RARb homodimer (NR concentration 270 nM)
In short: (§1)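 Antibodies against each partner of ligand-free nuclear receptor dimers (one per run) detected binding on custom Agilent 4×180K protein-binding microarrays after 1 h incubation. The double-stranded probes had 34-nt variable regions carrying direct-repeat seeds, single-nucleotide variants, half-site ablations and random human genomic background sequences. Binding z-scores, from regression-normalized fluorescence, use the random background probes as reference.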

[2] = system: RARg:RXRa (NR concentration 270 nM, RXRa partner concentration 90 nM)
In short: as §1

[3] = system: RARg homodimer (NR concentration 270 nM)
In short: as §1

[4] = system: RXRa DBDmut IVT, anti-RXR (DBD mutation: RXRa K156A/R161A, NR concentration 90 nM)
In short: as §1

[5] = system: RXRa homodimer (NR concentration 180 nM)
In short: as §1

[6] = system: THRa:RXRa (NR concentration 90 nM, RXRa partner concentration 90 nM)
In short: as §1

[7] = system: THRa homodimer (NR concentration 90 nM)
In short: as §1

[8] = system: VDR homodimer (NR concentration 270 nM)
In short: as §1

| Sequence | PBM binding z-score [1] | PBM binding z-score [2] | PBM binding z-score [3] | PBM binding z-score [4] | PBM binding z-score [5] | PBM binding z-score [6] | PBM binding z-score [7] | PBM binding z-score [8] |
| --- | --- | --- | --- | --- | --- | --- | --- | --- |
| TGAATGAGGTTATAAGATCAGAGAACGTTGCAAA | -0.136 | 1.39 | 0.985 | 0.35 | 1.74 | 1.55 | -0.514 | 0.234 |
| TCGAGTAGGTTAGTCGGGGCATTCCGCCAACATA | 0.291 | -0.0295 | -0.243 | 0.165 | 0.00868 | 1.05 | -0.473 | -0.0294 |
| AGTCAAAGTTCATCTAGGTAACGTCAGATATGCT | 3.92 | 5.76 | 6.22 | 4.83 | 4.45 | 3.18 | 0.387 | 5.66 |
| GCTAGTTGGTCAGTAGAAGGTCACACACCGGTCG | 4.34 | 4.23 | 3.7 | 0.334 | 3.35 | 2.75 | 1.59 | 1.32 |
| ATAACAAGGTGATCGTGAGGTCGTTGATACTAAC | 1.58 | 2.43 | 1.23 | 0.955 | 1.76 | 3.48 | 2.31 | 2.78 |
| GATACAGGTTCAGCTAGAGGCCAGAGTATGGAAA | 1.13 | 4.48 | 1.11 | 3.05 | 1.33 | 1.16 | -0.412 | 2.29 |
| ATCTCTAGGTAAAACTTCAGTGAATCCCGAGGAT | -0.785 | 0.396 | 0.43 | -0.375 | 0.101 | 0.283 | -0.319 | -0.455 |
| TCTTGTAGATCAATAGGGGTTAAGAAAGTGCGCT | 1.26 | 1.07 | 0.498 | 1.53 | 2.18 | 2.19 | 0.19 | 0.671 |
| TTACCAAGGTGAAAGGTCGTGGATGCACGCCTTG | 2.98 | 5.09 | 2.53 | 0.256 | 6.85 | 3.45 | 0.939 | 0.435 |
| ACTAGCAGGCCACGTTTGGGTCACTCAAACAAAG | 1.91 | 2.05 | 1.58 | -0.109 | 0.813 | 2.64 | 1.28 | -0.0731 |
| TAGCCTAGGTCAGATCGGCCCAGTATACGCTATA | 1.84 | 2.5 | 3.35 | -0.434 | 1.35 | 1.98 | -0.12 | -0.474 |
| CAAACTAGGTCAAAGGTCAAATTCGAGCCAACCA | 4.86 | 8.92 | 7.49 | 3.06 | 10.2 | 4.77 | 1.67 | 3.08 |
| TTGCCTAGGTCATTCAGGGGCCAGTATAGAAAGC | 3.3 | 6.09 | 4.46 | 2.14 | 2.76 | 3.48 | 0.747 | 1.75 |
| CCCACTGGGGCAGAAAGGTTACCATACCATCCGG | 2.2 | 1.52 | 1.63 | -1.65 | 1.6 | 1.01 | -0.221 | -0.41 |
| TATCGGAGGACACGAAAGGTCAGAGCTCGACATC | 5.03 | 4.79 | 5.31 | 0.361 | 4.07 | 3.95 | 1.59 | 1.67 |
| CGTCCAAGTTCAAAGGTCAGTGAAGAGATGACGG | 4.6 | 7.24 | 6.28 | 4.85 | 8.41 | 3.84 | 0.506 | 5.47 |
| ATTAGTTGGTCAGCTGAGGTCACACACAATTCGG | 4.56 | 4.39 | 4.28 | 1.58 | 4.35 | 5.05 | 5.22 | 4.18 |
| CCTGATAGGTCAATGGTCAGCTAAAGCAGCTCGC | 3.38 | 4.62 | 4.89 | 1.32 | 3.76 | 1.72 | -0.0298 | 0.339 |
| AGAACGAGGGCACGCTGAGTTGATCGCAGAGTAG | 1.14 | 2.19 | 2.41 | 1.74 | 1.27 | 1.85 | -0.239 | 1.73 |

| Sequence | PBM binding z-score [1] | PBM binding z-score [2] | PBM binding z-score [3] | PBM binding z-score [4] | PBM binding z-score [5] | PBM binding z-score [6] | PBM binding z-score [7] | PBM binding z-score [8] |
| --- | --- | --- | --- | --- | --- | --- | --- | --- |
| TGAATGAGGTTAAAAGATCAGGGAACGTTGCAAA | 0.578 | 2.56 | 1.18 | 0.605 | 2.79 | 1.83 | -0.00624 | 0.327 |
| ATCGAAAGGTCGAGGTGAGTATCGAGAAAGGGAA | 2.53 | 4.33 | 4.51 | 0.532 | 4.17 | 2.65 | 0.543 | 0.173 |
| ACTTACGGGTCAACGAGGTTATCGCACGCGTATA | 3.52 | 5.86 | 5.38 | 3 | 6.75 | 4.19 | 1.23 | 4.34 |
| ATACCAAGGTGATAGTGAGGTCGTTGATACTAAC | 1.84 | 2.12 | 0.961 | 0.897 | 1.84 | 3.3 | 2.49 | 3.15 |
| CCGACTAGGGCAAGGTTACCATAACGCACAGCCA | 1.42 | 1.33 | 1.66 | 0.121 | 1.08 | 1.23 | 0.242 | 0.0806 |
| ACAACGAGGGCAATGAGTTGATAGCACGGGTGGC | 1.02 | 1.31 | 1.71 | 2.02 | 0.837 | 0.856 | -0.343 | 2.98 |
| TCTTTTAGTTGAAGGGCAACCGACGAGTCCGTTT | 1.24 | 0.599 | 0.744 | 1.5 | 0.842 | 0.355 | -0.174 | 1.29 |
| CAAACTGGGTCAAGGTCAAAGTCGGTTTGTGCCA | 4.97 | 5.77 | 6.18 | 3.04 | 5.91 | 4.27 | 3.47 | 4.24 |
| TCATATAGGTAAACACGTGAAAGTCCGTAAGTTA | 0.112 | 0.245 | 0.371 | 1.31 | 0.661 | 0.0438 | 0.238 | 0.164 |
| CCTTACGGGTCACGATGTTATAGCACGACGAGCG | 3.21 | 5.22 | 5.07 | 0.775 | 5.71 | 2.88 | 0.472 | 0.567 |
| CCTATTAGTTGACCATATGGGCAACCGAAGCTCG | 0.53 | 0.405 | 0.481 | 0.486 | 0.208 | 0.00602 | 0.303 | 0.527 |
| CGAACTAGGTCATTGACAGGACATTGAATAGTAA | 2.8 | 4.62 | 4.56 | 2.52 | 2.75 | 2.9 | 0.971 | 1.62 |
| CCTACTGGGCCATCAGGTCATTTATATCAACGTT | 2.44 | 1.8 | 1.64 | 0.641 | 0.891 | 3.14 | 3.01 | 1.61 |
| TCGAGTAGGTTACCAATGGGGCATACAGCTTTCT | 0.633 | 1.41 | 0.627 | 0.223 | 1.01 | 0.248 | -0.753 | -0.212 |
| CAAACTAGGTCACCGGAGGGTCAAAGTCCGCATG | 5.26 | 7.83 | 6.79 | 1.19 | 5.89 | 4.24 | 2.21 | 2.78 |
| CTAACTAGGTCATCCAGGACAGTGAATACATTGA | 2.94 | 4.11 | 4.62 | 2.34 | 3.07 | 3.84 | 2.16 | 2.32 |
| CATACAGGGTCAGCTAGGCAAGAGTAGGGACGGC | 2.9 | 4.17 | 4.1 | 1.22 | 4.03 | 2.94 | 1 | 0.693 |
| ATCGAAAGGTCGAAGGTGAGTATACCCACCCGAA | 2.51 | 4.29 | 3.81 | 0.771 | 5.16 | 2.27 | -0.0349 | 0.804 |
